The text below walks through data of PubChem BioAssay (NCATS).

A short description of assay [1]: Primary qHTS for inhibitors of MERS-S pseudo-typed particle cell entry (AID 1479149; calls by dose curve; note: nearly all actives have a fitted effect of over 60% in size).
Assay [2] can be described thus: Primary qHTS for Vero E6 cytotoxicity: counterscreen for inhibitors of SARS-S pseudo-typed particle cell entry (AID 1479150; calls by dose curve). The conditions noted are these: outcome: dose series up to 57.1 µM unless noted. On the technique in general: qHTS replaces the single test concentration by a dilution series.
The nature of assay [3]: NCATS anti-infectives library activity on HEK293 viability as a counter-qHTS vs the C. elegans viability qHTS (AID 1745854). The procedure, abridged: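 HEK293 cells, 1500 per well, exposed 24 hr at 37C in 5% CO2 to compounds in a 1:5 titration, up to 41.7 uM final. Viability read as CellTiter-Glo luminescence after 10 min at room temperature.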
The nature of assay [4]: G06 Cancer Cell Toxicity qHTS against the NCATS CANVASS Library (AID 1347368). Note: potency is the fitted concentration of half-maximal effect; nearly all actives have a fitted effect of over 60% in size. Put shortly:
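G06 dog glioma cells seeded at 500 cells/well were exposed to compounds (11-point qHTS series) for 72 hr at 37C, 5% CO2; viability read as ATP content by CellTiterGlo luminescence.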

Assay [5] is described as follows: A2780 Cisplatin Sensitive Ovarian Cancer Cell Toxicity qHTS against the NCATS CANVASS Library (AID 1347353). Note: nearly all actives have a fitted effect of over 60% in size. The procedure, abridged:
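A2780 cisplatin-sensitive cells (750 per well) were seeded, left 4 h at 37 °C, then pin-dosed in an 11-point series. After 72 h at 37 °C/5% CO2, viability was measured as ATPLite luminescence.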

Assay [6] can be described thus: HEK-293 Cancer Cell Toxicity qHTS against the NCATS CANVASS Library (AID 1347355). Note: nearly all actives have a fitted effect of over 65% in size. The procedure, abridged:
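Cells were seeded at 1000 per well and allowed to settle 4 hours at 37 degrees C before pin transfer of compounds as an 11-point series. Viability was read by CellTiter-Glo luminescence after 72 hours' exposure.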

Assay [7] in a line: qHTS for ATAD5 Antagonist screened against the NCATS CANVASS Library (AID 1347370).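 Note: HEK293T cells carrying an ATAD5 luciferase reporter co-treated with 10 µM 5-fluorouridine; nearly all actives have a fitted effect of over 65% in size.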 The procedure, abridged:
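HEK293T cells with a stably integrated ATAD5-controlled luciferase reporter were exposed to compounds (11-pt) alongside 10 uM 5-fluorouridine as ATAD5 stabilizer for 16hr at 37C. Viability was read by CellTiter-Fluor fluorescence, then ATAD5 by luminescence.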

The nature of assay [8]: qHTS for inhibitors of ER calcium dysfunction: SERCaMP assay screened against the NCATS CANVASS Library (AID 1347393).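 Note: lower secreted reporter signal means inhibitor of ER calcium depletion; nearly all actives have a fitted effect of over 40% in size.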 The procedure, abridged:
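SH-SY5Y GLuc-SERCaMP, 1000 cells/well, 4 h attach; cpd 16 h, 37C/5% CO2; thapsigargin (added as 6x 600 nM) 4 h; coelenterazine; luminescence. Reduced reporter release = ER Ca stabilization.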

The target in assay [9] is N-terminal Xaa-Pro-Lys N-methyltransferase 1 (Homo sapiens) (UniProt Q9BV86). Kind of assay: Confirmatory qHTS for Inhibitors of N-terminal methyltransferase 1 (NTMT1): MTaseGlo Assay (AID 1645874). Note: potency is the fitted concentration of half-maximal effect; nearly all actives have a fitted effect of over 65% in size. Particulars: NTMT1 enzyme, MTase-Glo SAH luminescence. The procedure, abridged:
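Compounds are incubated with 125 nM NTMT1 and 100 uM SAM for 15 min before the SPKRIA peptide (1 uM) starts a 30 min room-temperature methylation. SAH is measured by coupled luciferase luminescence and curves fitted to a Hill equation.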

A short description of assay [10]: qHTS assay to identify inhibitors of the type 1 interferon - major histocompatibility complex class I in skeletal muscle: Counter screen cell viability and HiBit confirmation (AID 1347412). Note: nearly all actives have a fitted effect of over 60% in size. The conditions noted are these: iHSKM muscle cells + IFN-b, HiBiT or CellTiter-Glo, 24 h; Potency: HiBiT; Viability, at 45.9 µM (top of the series). Put shortly:
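After 24 h with human IFN-beta (4 ng/ml) and compound titrations (top 46 uM final, 1:3, 12 points), HLA-B HiBit myoblasts were lysed for either Nano-Glo HiBiT luminescence or CellTiter Glo viability on paired plates.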

The next assay has as its target Furin (Homo sapiens) (UniProt P09958). Kind of assay: Furin counterscreen qHTS for Zika virus inhibitors (AID 1347149).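 Note: purified recombinant full-length human furin enzyme at 5 nM; fluorescence gain from furin cutting a BOC-RVRR-AMC peptide substrate over 15 min; top concentration of the series differs between compounds; nearly all actives have a fitted effect of over 70% in size.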 The procedure, abridged:
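Fluorogenic cleavage of BOC-RVRR-AMC (2 microM final, Km ~15 µM) was monitored (ex 340, em 450 nm) at 37C after 15 min RT preincubation of 5 nM furin with compounds in HEPES pH 7.0 buffer with CaCl2 and Triton X-100. Percent inhibition was fitted to a 4-parameter Hill curve.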
In general terms: A counterscreen serves to expose hits that act by an unwanted route or on another target.

Assay [11] relates to Zika virus NS2B-NS3 protease (linked construct). Kind of assay: Confirmatory screen NINDS AMC qHTS for Zika virus inhibitors (AID 1347152). Note: top concentration of the series differs between compounds; nearly all actives have a fitted effect of over 70% in size. The procedure, abridged:
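IC50s from 4-parameter Hill fits of percent inhibition, based on AMC fluorescence gain (340/450 nm) over 15 min with 10 microM Bz-Nle-KRR-AMC. Enzyme: 1 nM linked NS2B-NS3 in Tris-HCl pH 8.0; 15-min compound preincubation.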

Assay [12] relates to Zika virus NS2B-NS3 protease (unlinked complex). The assay is described as follows: Confirmatory screen GU AMC qHTS for Zika virus inhibitors (AID 1347153). Note: nearly all actives have a fitted effect of over 70% in size. The procedure, abridged: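 Unlinked enzyme 25 nM, Tris pH 8.0/0.01% Tween 20; cpd 15 min RT, dark; + AMC substrate 10 µM (Km 18.3 µM); 340/450 nm read at t0 and 15 min; % inhibition → 4-param fit.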
Assay [13] is described as follows: Confirmatory screen GU Rhodamine qHTS for Zika virus inhibitors qHTS (AID 1347157). Note: potency is the fitted concentration of half-maximal effect; nearly all actives have a fitted effect of over 70% in size. Put shortly:
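Noncovalent NS2B hydrophilic domain/NS3 protease complex (25 nM final) in 10 mM Tris-HCl pH 8.0, 0.01% Tween 20, preincubated 15 min with compounds (up to 114 microM), then 1.5 microM Rhodamine110 substrate. Fluorescence change over 15 min fitted to 4-parameter Hill.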

Assay [14] can be described thus: Confirmatory screen NINDS Rhodamine qHTS for Zika virus inhibitors (AID 1347161). Put shortly:
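Purified linked NS2B-NS3 protease (NS2B hydrophilic domain joined to NS3 protease by flexible linker), 25 nM in 10 mM Tris-HCl pH 8.0, 0.01% Tween 20. Compounds titrated, 15 min preincubation at room temperature; 1.5 microM Rhodamine110 substrate, FITC fluorescence change over 15 min.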

Assay [15] can be described thus: Vero cells viability qHTS for Zika virus inhibitors (AID 1347167). Put shortly:
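Cells seeded at 2.5 x 10^5 cells/mL in DMEM with 4% FBS and attached overnight at 37 degrees C, then exposed to compound for 24 to 48 hours. Viability read as ATP content by CellTiter Glo luminescence.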

Structures are written as SMILES. Results filed as inconclusive are left out. The source made the active and inactive calls. Unless noted, calls come from the whole dose curve; as a rule, active = well fitted curve in the direction sought with a large enough effect; inconclusive = small, poorly fitted or top-dose-only effect, or another doubt; inactive = no such curve, though single readings can be large; an effect the other way counts as inactive or inconclusive.

Sequence of N-terminal Xaa-Pro-Lys N-methyltransferase 1 (Homo sapiens) (Q9BV86 whole entry, looked up): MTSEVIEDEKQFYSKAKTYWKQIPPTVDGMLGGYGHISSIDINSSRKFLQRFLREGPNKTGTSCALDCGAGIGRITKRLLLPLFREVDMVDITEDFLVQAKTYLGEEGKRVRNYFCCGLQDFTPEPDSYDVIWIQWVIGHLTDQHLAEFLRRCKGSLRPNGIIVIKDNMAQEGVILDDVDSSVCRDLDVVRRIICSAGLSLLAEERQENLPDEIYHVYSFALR
Sequence of Furin (Homo sapiens) (P09958 whole entry, looked up): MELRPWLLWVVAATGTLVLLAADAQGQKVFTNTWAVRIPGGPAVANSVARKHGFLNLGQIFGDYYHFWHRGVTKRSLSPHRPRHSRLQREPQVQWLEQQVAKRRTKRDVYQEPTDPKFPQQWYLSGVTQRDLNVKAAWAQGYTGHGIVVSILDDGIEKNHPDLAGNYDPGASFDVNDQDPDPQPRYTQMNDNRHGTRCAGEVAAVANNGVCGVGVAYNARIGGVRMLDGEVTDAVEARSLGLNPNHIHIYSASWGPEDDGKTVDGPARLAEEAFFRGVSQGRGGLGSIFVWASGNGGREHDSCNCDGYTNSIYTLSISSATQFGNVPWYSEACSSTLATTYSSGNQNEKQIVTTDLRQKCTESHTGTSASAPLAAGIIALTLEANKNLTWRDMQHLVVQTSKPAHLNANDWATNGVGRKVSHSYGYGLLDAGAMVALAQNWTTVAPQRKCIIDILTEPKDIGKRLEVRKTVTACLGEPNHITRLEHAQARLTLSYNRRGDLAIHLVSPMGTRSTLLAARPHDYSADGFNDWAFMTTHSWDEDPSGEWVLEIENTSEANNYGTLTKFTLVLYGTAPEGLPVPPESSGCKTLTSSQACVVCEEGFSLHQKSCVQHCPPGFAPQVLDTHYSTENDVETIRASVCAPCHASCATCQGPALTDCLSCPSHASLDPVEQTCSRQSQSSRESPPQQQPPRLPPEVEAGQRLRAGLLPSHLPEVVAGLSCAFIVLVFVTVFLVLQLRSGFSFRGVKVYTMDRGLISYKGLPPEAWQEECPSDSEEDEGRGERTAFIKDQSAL

As for `CN1CCC2=C(C1)c1ccccc1Cc1ccccc12`, the Potency entry in [1] was “inactive”. The call in [2] was inactive.
Take `CN1Cc2c(ccc3c2OCO3)[C@@H]2[C@H]1c1cc3c(cc1C[C@@H]2O)OCO3`: the Potency result in assay [3] is “inactive”.
With `CN1C(=O)[C@]23CC4C(C)(C)[C@@]5(C[C@@]41CN2CC[C@@]3(C)O)C(=O)Nc1c5ccc2c1OC=CC(C)(C)O2` (stereo partly specified), in [4], the Potency was 7.43 µM (active).
On to `C/C=C1/CN2CC[C@]34C(=Nc5ccccc53)[C@@H]2C[C@@H]1[C@H]4C(=O)OC`, for which the Potency entry in assay [5], in assay [6], in assay [7] and in [8] was “inactive” throughout.
Consider `C[C@H]1CCC[C@H](O)CCC/C=C/c2cc(O)cc(O)c2C(=O)O1`, for which the Potency in [9] is 1 µM (active).
For `C[C@H](Nc1ncnc2nc[nH]c12)c1nc2ccc(F)cc2c(=O)n1-c1ccccc1`, in assay [10], the Potency result is “inactive”.
Turning to `CC/C=C/C=C/C1(C)OC(OC)=C(C(=O)C2C(C)C(=O)c3cc(OC)c(O)c(O)c3C2(C)O)C1=O` (stereo unspecified), the Potency result (with Furin (Homo sapiens); in [11]; in assay [12]; in [15]) was “inactive” throughout. For the same compound, the Potency in assay [13] was 9.61 µM (active); in [14], 6.81 µM (active).
